# Measured values taken from paper PMC4336329 (PLoS ONE, 2015).
# The campaign covered roughly 310,000 compounds. About 14,000 (4.5%) showed an effect of 50% or more. Effects have a minus sign here. The sample as a whole holds a higher share of strong results than the screen did.
# Biological target: human ether-à-go-go-related gene (hERG) potassium channel (human, UniProt Q12809)
# Assay: primary screen, population patch clamp on CHO cells stably expressing hERG; higher = less effect of the substance
# 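Note: peak tail current of the secondary pulse compared with the same well before compound.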
# human ether-à-go-go-related gene (hERG) potassium channel, sequence (Q12809 whole entry, looked up): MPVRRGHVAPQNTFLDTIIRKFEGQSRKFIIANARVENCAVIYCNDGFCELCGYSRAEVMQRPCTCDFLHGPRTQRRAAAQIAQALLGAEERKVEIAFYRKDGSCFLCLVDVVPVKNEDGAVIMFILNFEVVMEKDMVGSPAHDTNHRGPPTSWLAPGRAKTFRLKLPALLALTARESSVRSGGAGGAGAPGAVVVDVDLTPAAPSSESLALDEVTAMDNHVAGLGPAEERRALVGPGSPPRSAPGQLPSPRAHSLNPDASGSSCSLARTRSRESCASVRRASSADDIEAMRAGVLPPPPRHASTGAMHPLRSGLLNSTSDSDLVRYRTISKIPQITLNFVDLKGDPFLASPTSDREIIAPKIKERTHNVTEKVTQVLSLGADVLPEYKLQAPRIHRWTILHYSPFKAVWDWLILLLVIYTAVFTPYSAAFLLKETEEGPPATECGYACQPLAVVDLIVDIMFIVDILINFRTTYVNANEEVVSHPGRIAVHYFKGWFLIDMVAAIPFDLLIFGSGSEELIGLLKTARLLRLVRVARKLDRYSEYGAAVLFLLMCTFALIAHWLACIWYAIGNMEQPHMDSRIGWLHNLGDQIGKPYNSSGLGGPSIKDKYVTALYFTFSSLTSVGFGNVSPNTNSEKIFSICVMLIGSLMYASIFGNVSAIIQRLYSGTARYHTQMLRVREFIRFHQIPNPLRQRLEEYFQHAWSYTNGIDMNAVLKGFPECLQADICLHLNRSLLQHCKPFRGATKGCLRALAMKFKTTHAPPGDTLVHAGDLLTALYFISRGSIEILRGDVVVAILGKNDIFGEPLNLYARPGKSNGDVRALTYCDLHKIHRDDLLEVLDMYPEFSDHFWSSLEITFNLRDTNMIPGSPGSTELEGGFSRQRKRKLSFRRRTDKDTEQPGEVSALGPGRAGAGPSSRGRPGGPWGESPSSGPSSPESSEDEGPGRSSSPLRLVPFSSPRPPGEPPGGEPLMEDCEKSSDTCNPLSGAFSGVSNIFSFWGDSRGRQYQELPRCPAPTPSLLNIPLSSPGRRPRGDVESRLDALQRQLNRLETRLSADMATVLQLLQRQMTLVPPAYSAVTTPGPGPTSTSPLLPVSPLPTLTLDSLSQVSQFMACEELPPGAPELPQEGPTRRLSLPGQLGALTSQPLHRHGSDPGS
row,SMILES,"hERG current change (%, negative = inhibition) at 10uM [%]"
1,Cc1nccn1CC(O)COc1ccccc1 (stereo not shown),-0.412
2,CCCCn1c(N)c(N(CCOC)C(=O)c2cc(S(=O)(=O)N3CCOCC3)ccc2F)c(=O)[nH]c1=O,16.1
3,NC(=O)C1(N2CCCCC2)CCN(C(=O)c2ccc(-n3cnnn3)cc2)CC1,-30.6
4,COc1cc(O)sc1C=Nc1ccc(Cl)cc1,4.72
5,O=C(O)c1cccc(CN2C(=O)SC(Nc3ccccc3)C2=O)c1 (stereo not shown),2.16
6,O=C(Nc1ccnn1C1CCN(Cc2ccc(Cl)cc2)CC1)C1CCCC1,-63.6
7,CCCN(CCC)C(=S)Nc1cc(C(=O)OC)ccc1C(=O)OC,-38.2
8,O=C(CSc1nc(CCC2CCCC2)nc2ccccc12)NCc1ccc2c(c1)OCO2,15
9,COC(=O)C(C)Oc1cc(C)cc2oc(=O)c3c(c12)CCC3 (stereo not shown),-12.7
10,Cc1ccc(CSc2ccc(S(=O)(=O)N3CCCC3)cn2)cc1,-4.27
11,CN(C(=O)CSC1=Nc2ccccc2C2=NC(c3ccccc3)C(=O)N12)C1CCCCC1 (stereo not shown),-73
12,COc1cc2cc(CCOC(=O)c3ccc(C#N)cc3)oc(=O)c2cc1OC,-37.9
13,O=C(NCCN1CCOCC1)c1cc(Sc2ccccc2Cl)nc2ccccc12,-27.1
14,COc1ccc(NC(=S)N(CCCN2CCCC2)Cc2ccco2)cc1,-39.4
15,Cc1ccc(C(=O)N/C(=C/c2ccco2)C(=O)N2CCOCC2)cc1,-12.7
16,C#Cc1ccc([C@@H]2C=C(C(=O)NC3CC3)O[C@H](OCc3ccc(CO)cc3)C2)cc1,-3.96
17,CCn1c(SCCC(=O)O)nnc1-c1cccnc1,4.65
18,CC1(C)CC(=O)C(N=Nc2ccc(F)cc2)=C(O)C1,-4.21
19,CC(C)c1nnc(NC(=O)CCC(=O)NC2CCCCC2)s1,1.73
20,CC(C)c1nnc(NC(=O)CC(=O)Nc2ccccc2C(=O)O)s1,4.72
21,COc1ccc(CCNc2cc(-c3ccccc3)nc3ncnn23)cc1,-2.18
22,O=C(c1cccnc1)N1CCC(Oc2ccc(C(=O)N3CCCC(O)C3)cc2)CC1 (stereo not shown),-0.912
23,CC1CCN(c2ccc3nnc(CCC(=O)N4CCN(c5ccc(F)cc5)CC4)n3n2)CC1,-66.2

row,SMILES,"hERG current change (%, negative = inhibition) at 10uM [%]"
1,O=C(C1CCCCC1)N1CCCc2ccccc21,-5.03
2,COc1ccc(S(=O)(=O)N2CCCC(C(=O)Nc3ccc(NC(=O)c4ccccn4)cc3)C2)cc1 (stereo not shown),4.17
3,Cc1ccc(Nc2cc(C)nc3ccc(C)cc23)cc1,-37.9
4,CN(CC(=O)Nc1ccc2c(c1)OCO2)S(=O)(=O)c1cccs1,-26.9
5,CC(OC(=O)c1cccs1)C(=O)NC1CC1 (stereo not shown),-5.98
6,Cc1ccn2c(C(=O)N/N=C/c3ccc(CNC(=O)C(=O)Nc4ccc(C)c(C)c4)o3)c(C)nc2c1,-57
7,Cc1ccnc(NC(=O)c2cc3ccccc3oc2=O)c1,8.47
8,CCc1ccc(/C=c2\s/c(=C\C(=O)C(C)(C)C)[nH]c2=O)cc1,15.2
9,CCOC(=O)c1oc2ccc(Br)cc2c1NC(=O)CN1CCN(C)CC1,-65.8
10,O=C1CNC(=O)N1,13.6
11,COP(=O)(OC)C(Nc1ccccn1)c1ccccc1 (stereo not shown),26.6
12,Cc1ccc(NC(=O)Nc2sc(=S)n(C)c2C)cc1,15.4
13,COc1cccc(N2CCN(C(=O)c3ccc(-c4ccccc4)cc3)CC2)c1,-49.5
14,Cc1ncoc1C(=O)N1CCCC(CCC(=O)NCc2ccccc2F)C1 (stereo not shown),-6.93
15,Cc1ccc(/C=C/C(=O)NCCCN2CCN(CCCNC(=O)/C=C/c3ccc(C)o3)CC2)o1,-78.3
16,O=C(c1ccc(NS(=O)(=O)c2cccc([N+](=O)[O-])c2)cc1)N1CCCCCC1,-23.1
17,CN1CCc2c(C#N)c(N3CCCCC3)nc(NCc3ccccc3)c2C1,-2.02
18,COc1ccccc1CCCNC(=O)C1CCC(=O)N(CCCN2CCCC2=O)C1 (stereo not shown),14
19,CCN(C1CCS(=O)(=O)C1)S(=O)(=O)c1cccs1 (stereo not shown),14.8
20,O=C(Nc1ccc2c(c1)OCO2)C1CC1(Cl)Cl (stereo not shown),3.77
21,O=C(COC(=O)c1ccc(Cl)c(S(=O)(=O)N2CCOCC2)c1)NCc1ccco1,-17
22,CCN(CC)CCCN(Cc1cc2cc(OC)ccc2[nH]c1=O)C(=O)Nc1ccc(F)cc1,-69.9
23,Cc1ccc(C(=O)C[n+]2cc(-c3ccccc3)n3c2CCCCC3)cc1.[Br-],-11.3
